In PubChem BioAssay (NCI):
“And” between values parts separate entries of the source, which are not always exact repeats. Equal values may be shown once. This is part of a sample that, as a whole, favours compounds with a hit. Of some 83,000 tested, about 20% had one in any assay.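 Activity criterion: percent growth below 10, measured after cells in 96-well plates were exposed to a single compound concentration for 48 hours.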 The source made the active and inactive calls.

What follows are compounds tested on MDA-MB-468 breast (assay: NCI-60 one-dose screen, 48 h (100 = growth as untreated, 0 = no growth, -100 = all killed)). Conditions: 10 µM unless noted.
In the case of `CC(C)CCC(=O)[C@@H](C)[C@H]1[C@@H](OC2OCC(O)C(O)C2NS(C)(=O)=O)C[C@H]2[C@@H]3CC=C4C[C@@H](O)CC[C@]4(C)[C@H]3CC[C@]12C` (stereo not given in full), the growth is reported as 43.8% (inactive).
For `CCN1CCN(c2nc(NNC(=O)c3ccccc3)nc(N3CCN(C(c4ccccc4)c4ccccc4)CC3)n2)CC1`, the growth was 7.71% (active).
For `COc1ccc(O)c(N=Nc2nccs2)c1`, the growth was 17.5% (inactive).
For `O=C(O)CC(Cl)C(Cl)CC(=O)O` (stereo not given), the growth was 114% (inactive).
With `Cc1cc2c(cc1C)N(C(=O)CCl)CCN2C(=O)CCl` the growth was -76% (active).
For `O=C(NCCNc1nccc(-c2c(-c3cccc(O)c3)nc3sccn23)n1)c1ccc(N2CCOCC2)c(C(F)(F)F)c1`, the growth was 50.2% (inactive).
For `N[C@H]1CN(C(=O)c2cc3cc(Br)c(F)c(F)c3[nH]2)C[C@@H]1O`, the growth was 106% (inactive).
In the case of `O=C1C(=O)N(Cc2ccc(-c3ccccc3)cc2)c2ccc(OC(F)(F)F)cc21`, the growth is reported as 25% (inactive).
In the case of `CN1CCN(CCNc2nc(-c3cccc(NS(=O)(=O)c4cccc5c(N(C)C)cccc45)c3)cs2)CC1`, the growth is reported as 42.9% (inactive).
For `C=C(c1ccc(C(=O)O)cn1)c1cc2c(cc1C)C(C)(C)CCC2(C)C`, the growth was 91.5% (inactive).
`NC(N)=NC(N)=NCCCc1ccccc1` was tested, and the growth was -0.206% [100 µM] (active).
In the case of `CO/N=C(/C)c1ccc(NC(=O)CSc2nnc(-c3ccncc3)n2-c2ccccc2)cc1`, the growth is reported as 50.8% (inactive).
In the case of `C=CCn1c(SCC(=O)Nc2ccc(C(=O)/C=C/c3ccc(OC)cc3)cc2)nnc1-c1ccc(OC)c(OC)c1`, the growth is reported as 75% (inactive).
`O=C(/C=C/c1cc2ccccc2[nH]c1=O)c1ccc2c(c1)OCO2` was tested, and the growth was 114% (inactive).
With `CN(C)c1ccc(-c2ccc3[nH]c(=O)nc(-c4ccccc4)c3c2)cn1` the growth was 42.4% (inactive).
With `c1cc(N2CCCC2)c2nc(-c3[nH]ncc3Nc3ncnc4[nH]ccc34)[nH]c2c1` the growth was -76.2% (active).
For `CNC(=O)c1cc(-n2ccc3cc(NC(=O)Nc4ccc(N5CCOCC5)c(C(F)(F)F)c4)ccc32)ccn1`, the growth was 95.2% (inactive).
With `CNC(=O)c1cc(Oc2ccc3c(c2)sc2nc(-c4ccc(NC(C)=O)cc4)cn23)ccn1` the growth was 86.3% (inactive).
`Nc1ncnc2c1ncn2C1OC(COC(c2ccccc2)(c2ccccc2)c2ccccc2)C(O)C1O` (stereo not given) was tested, and the growth was 89% (inactive).
With `C=CCc1cc(C(C)=O)cc(OC)c1O` the growth was 90.6% (inactive).
`CN1/C(=C\C=C\C2=[N+](C)c3ccccc3C2(C)C)C(C)(C)c2ccccc21` was tested, and the growth was -40.4% (active).
In the case of `O=C(CC(SCc1ccccc1)c1ccccc1)c1ccccc1` (stereo not given), the growth is reported as 84.9% (inactive).
For `O=C(Oc1cccc2cccnc12)c1ccccc1`, the growth was 71.7% (inactive) and 93.1% (inactive).
`CN1CCN(CCC(=O)Nc2cccc(-n3cc(-c4ccncc4)c(-c4ccc(Cl)c(O)c4)n3)c2)CC1` was tested, and the growth was 12.7% (inactive).
For `CCOC(=O)c1cc2c(n1Cc1cc(OC)c(OC)c(OC)c1)-c1nc(N)sc1CCC2`, the growth was 35.8% (inactive).
In the case of `CC(C)CCC[C@@H](C)C1CCC2C3CCC4=C/C(=N/OCCN(C)C)CC[C@]4(C)C3CC[C@@]21C` (stereo not given in full), the growth is reported as 87.3% (inactive).
With `Cc1cccc(C(=O)O)n1` the growth was 111% (inactive).
For `FC(F)(F)c1ccc(-c2cnc(-c3nn[nH]n3)nc2NC2CCCCCC2)cc1`, the growth was 68.5% [50 µM] (inactive).
In the case of `COC1OC2COC(c3ccccc3)OC2C(=O)C1NC(=O)c1ccccc1` (stereo not given), the growth is reported as 113% (inactive).
For `COc1ccccc1CNCCCN1C(=O)c2ccc3c4c(ccc(c24)C1=O)C(=O)N(CCCNCc1ccccc1OC)C3=O`, the growth was -96.6% (active).
With `c1ccc(Sc2ncnc3ccccc23)cc1` the growth was 50.3% (inactive).
For `Nc1ccn(C2OC(F)(CO)C(O)C2F)c(=O)n1` (stereo not given), the growth was 76.2% (inactive).
`O=C(Cc1ccccc1)c1ccc(Cl)cc1` was tested, and the growth was 124% (inactive).
In the case of `Oc1ccc(-c2nc3ccc4[nH]ncc4c3c3c2CCCC3)c(F)c1`, the growth is reported as 18.2% (inactive).
In the case of `Cc1ccc([P+](Cc2ccc([N+](=O)[O-])cc2)(c2ccc(C)cc2)c2ccc(C)cc2)cc1`, the growth is reported as -11.7% (active).
For `C=C1C(=O)O[C@H]2[C@H]1CC/C(COC(=O)NCc1c[nH]c3ccc(F)cc13)=C\CC[C@@]1(C)O[C@@H]21`, the growth was -58.1% (active).
With `COc1ccc(/C=C(\C#N)n2nnc3cc(F)c(F)cc32)cc1` the growth was 8.69% (active).
For `CN(C)CCCOc1c2ccc(Cl)cc2nc2c1oc1ccccc12`, the growth was -39.8% (active).
For `O=C1CCn2c1c(O)c1ccccc1c2=O`, the growth was 105% (inactive).
For `CN1C(C(=O)Nc2ccccn2)=C(O)c2sc(Cl)cc2S1(=O)=O`, the growth was 98.7% (inactive).
